SMILES strings stand for the structures. Several values for one entry are separate records, joined by “and”; a condition that tells them apart may be missing. Identical values can stand only once. Activity calls are given as the source filed them. Rule for the calls: active = hit-call score of the fitted dose curve at least 0.9, where 1 is the maximum; inactive = score below 0.9.

Read-out in this test: Collagen III, COL3A1 (gene 1281)
The test is described as follows: BSK_hDFCGF_CollagenIII: BioMAP Diversity Plus: hDFCGF Assay for Collagen III Biomarker Activity (AID 2283056). The settings on record: primary human foreskin fibroblasts; actives raise or lower the signal. How it is done:
BSK_hDFCGF is a cell-based, multiplexed-readout assay that uses foreskin fibroblast, a human skin primary cell, with measurements taken at 24 hours after chemical dosing in a 96-well plate.BSK_hDFCGF_CollagenIII is an assay component measured in the BSK_hDFCGF assay. It measures Collagen antibody related to regulation of gene expression using ELISA technology.Data from the assay component BSK_hDFCGF_CollagenIII was analyzed into 1 assay endpoint. This assay endpoint, BSK_hDFCGF_CollagenIII, was analyzed with bidirectional fitting relative to DMSO as the negative control and baseline of activity. Using a type of binding reporter, gain or loss-of-signal activity can be used to understand changes in the signaling as they relate to the gene COL3A1. Furthermore, this assay endpoint can be referred to as a primary readout, because this assay has produced multiple assay endpoints where this one serves a signaling function. To generalize the intended target to other relatable targets, this assay endpoint is annotated to the cell adhesion molecules intended target family, where the subfamily is collagen.
The levels of cell surface (or secreted, indicated by the prefix "s") biomarker endpoints were measured by ELISA. Overt cytotoxicity to cells in confluent adherent cultures (all systems other than the BT system) was assessed by measuring total protein levels using sulforhodamine B (SRB) staining in parallel cultures at the time of biomarker measurements, indicated as SRB endpoints. For proliferation assays for adherent cell types, individual cell types are cultured at sub-confluence and relative cell numbers quantified by SRB staining at time points optimized for each system (48 h: 3C and CASM3C systems; 72 h: BT and HDF3CGF systems; 96 h: SAg system). SRB was performed by staining cells with 0.1% SRB after fixation with 10% TCA and reading wells at 560 nm.Viability and proliferation of PBMC (T cells) was quantified by Alamar Blue reduction for the SAg and BT systems. For PBMC viability (referred to as PBMC Cytotoxicity within the assay endpoint names), cells were plated (75,000/well in a 96-well plate) and then chemical samples added for 1 h before addition of activators, SEB and TSST-1 (20 ng/mL final concentration each). Cells were incubated for 90 h. Then, Alamar Blue (20 uL/well) (Invitrogen, Cat DAL1100) was added for 6 h, and the plates were read with a fluorescence microplate reader at 546/580 nm (excitation/emission). For PBMC proliferation, cells were plated and activated as above but incubated for only 16 h prior to addition of Alamar Blue. Plates were read after 6 h.
`COc1cccc(C(=O)NN(C(=O)c2cc(C)cc(C)c2)C(C)(C)C)c1C`: the outcome was inactive. Still for that read-out and setting: to `CCC(=NOC/C=C/Cl)C1=C(O)CC(C2CCOCC2)CC1=O` (stereo not given) belongs “inactive”; to `CCOC(=O)CC(SP(=O)(OC)OC)C(=O)OCC` (stereo not given), “inactive”. Turning to `C[Si](Cn1cncn1)(c1ccc(F)cc1)c1ccc(F)cc1`, the outcome was inactive. The same measure, in the same setting: for `COP(=O)(NC(C)=O)SC` (stereo not given) the value was “inactive”. What is called AC50 is the concentration giving half of the maximal activity seen. On to `N#CSCSC#N`, for which the AC50 is 2.52 µM (active).

Consider `CCCCSP(=O)(SCCCC)SCCCC`, for which the half-maximal activity concentration (AC50) is 20 µM (active). As to `CCOP(=S)(OCC)Oc1cc(C)nc(C(C)C)n1`, the outcome was inactive. Consider `CC(C)=CC1C(C(=O)OCN2C(=O)C3=C(CCCC3)C2=O)C1(C)C` (stereo not given), for which the AC50 was 20 µM (active). `CNC(=O)Oc1cccc2c1OC(C)(C)O2`: the result was inactive.

On to `CN(C)[C@@H]1C(=O)C(C(N)=O)=C(O)[C@@]2(O)C(=O)C3=C(O)c4c(O)cccc4[C@@](C)(O)[C@H]3[C@H](O)[C@@H]12`, for which the result was inactive.

Take `CCCOCC(=Nc1ccc(Cl)cc1C(F)(F)F)n1ccnc1`: the half-maximal activity concentration (AC50) is 29.4 µM (active).

Turning to `CCCCOC(=O)c1ccccc1C(=O)O`, the result was inactive. Take `CC(C1CC1)C(O)(Cn1cncn1)c1ccc(Cl)cc1` (stereo not given): the result was inactive. Regarding `C#CCC1=C(C)C(OC(=O)C2C(C=C(C)C)C2(C)C)CC1=O` (stereo not given), the half-maximal activity concentration (AC50) was 29.4 µM (active). As to `FC(F)C(F)(F)OCC(Cn1cncn1)c1ccc(Cl)cc1Cl` (stereo not given), the outcome was inactive. `CCCCOC(=O)[C@@H](C)Oc1ccc(Oc2ccc(C#N)cc2F)cc1`: the result was inactive. As for `O=[N+]([O-])c1cc(C(F)(F)F)c(Cl)c([N+](=O)[O-])c1Nc1ncc(C(F)(F)F)cc1Cl`, the concentration at half-maximal activity (AC50) was 1.83 µM (active) and 11.7 µM (active). `CNC(=O)ON=C(C)SC`: the result was inactive. On to `CCOP(=S)(OCC)OC(Cl)C(Cl)(Cl)Cl` (stereo not given), for which the concentration at half-maximal activity (AC50) was 11.1 µM (active). For the compound `Nc1nc(N)nc(NC2CC2)n1`, the outcome was inactive. Take `O=c1ccc(=O)[nH][nH]1`: the result was inactive. For `CSc1nc(NC(C)C)nc(NC(C)C)n1`, the outcome was inactive.

On to `CN(C)NC(=O)CCC(=O)O`, for which the result was inactive.

Turning to `COc1ccc(C(=CC(=O)N2CCOCC2)c2ccc(Cl)cc2)cc1OC`, the result was inactive. Regarding `CCc1cccc(CC)c1N(COC)C(=O)CCl`, the half-maximal activity concentration (AC50) is 11.1 µM (active). Turning to `CCc1cnc(C2=NC(C)(C(C)C)C(=O)N2)c(C(=O)O)c1` (stereo not given), the outcome was inactive. Turning to `CSc1nnc(C(C)(C)C)c(=O)n1N`, the AC50 was 3.97 µM (active). As to `C#CC(C)(C)NC(=O)c1cc(Cl)cc(Cl)c1`, the AC50 was 2.72 µM (active).

With `CCNc1nc(Cl)nc(NC(C)(C)C#N)n1`, the result was inactive. Same read-out and setting: to `CCCSP(=O)(OCC)SCCC` belongs “inactive”; to `CCCCN(CC)c1c([N+](=O)[O-])cc(C(F)(F)F)cc1[N+](=O)[O-]`, “inactive”. As for `CCOP(=S)(OCC)Oc1ccc2c(C)c(Cl)c(=O)oc2c1`, the concentration at half-maximal activity (AC50) was 20 µM (active). As to `CON=C(C(=O)OC)c1ccccc1CON=C(C)c1cccc(C(F)(F)F)c1`, the concentration at half-maximal activity (AC50) was 1.47 µM (active).

In the case of `CC(C)N(C(=O)SCC(Cl)=C(Cl)Cl)C(C)C`, the AC50 was 30.5 µM (active).

`CCOP(=O)(OCC)Oc1cc(C)nc(C(C)C)n1`: the AC50 is 31.7 µM (active).

In the case of `CCOP(=S)(OCC)Oc1ccc([N+](=O)[O-])cc1`, the result was inactive. `COP(=O)(OC)SCn1c(=O)oc2cc(Cl)cnc21`: the AC50 is 14.7 µM (active). For the compound `CCOP(=O)(NC(C)C)Oc1ccc(SC)c(C)c1` (stereo not given), the outcome was inactive.

For the compound `C[N+]1(C)CCCCC1`, the result was inactive.

For the origin of these results see PubChem BioAssay (EPA / NIEHS).
